From PubChem
Only some compounds are listed: those with a hit (about 3.5% of all), similar ones and a draw of the others.
Tau fluor cs = counter-screen for tau fibril formation inhibitors | AID 1463 | Potency, µM (top dose mostly 57.7 µM), inactives show top-dose activity change, negative = decrease | 0.93% of 280,000 active | tau K18 P301L Alexa594 fluorescence, heparin fibrillization; note: nearly all actives have a fitted effect of over 55% in size
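Human K18 P301L tau (15 uM unlabeled plus 0.24 uM Alexa 594-labeled, final) in 100 mM sodium acetate pH 7 was mixed with compound and 20 uM heparin and incubated 6 hr at 37 C.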
JMJD2E inh = inhibitors of human JMJD2E histone demethylase; Potency, µM (doses to about 57.1 µM), without a hit: top-dose activity change, negative = inhibition, most hits filed as inhibitors; B2RXH2; JMJD2E catalytic domain, FDH-coupled NADH fluorescence (FDH is formaldehyde dehydrogenase); 1.6% of 230,000 active; active = well fitted inhibition curve with a large enough effect, not every such curve was filed as active; inconclusive = small, poorly fitted or top-dose-only effect, or another doubt; inactive = no such curve, though single readings can be large or run the other way;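 note: 0% = wells with enzyme and -100% = buffer wells without enzyme; nearly all actives have a fitted effect of over 50% in size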
Target sequence (B2RXH2 1-337 limits assumed): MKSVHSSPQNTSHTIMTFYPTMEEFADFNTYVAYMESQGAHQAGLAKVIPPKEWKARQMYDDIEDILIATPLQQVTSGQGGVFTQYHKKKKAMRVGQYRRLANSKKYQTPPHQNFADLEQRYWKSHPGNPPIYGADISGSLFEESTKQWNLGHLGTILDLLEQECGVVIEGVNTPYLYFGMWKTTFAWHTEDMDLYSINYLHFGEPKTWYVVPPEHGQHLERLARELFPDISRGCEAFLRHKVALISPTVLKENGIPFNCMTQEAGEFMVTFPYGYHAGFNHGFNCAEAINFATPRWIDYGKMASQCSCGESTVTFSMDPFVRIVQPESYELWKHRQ
TexasRed fluor = counter-screen for TRb-SRC2 inhibitors: fluorescence interference; TRb/SRC2 Texas Red total fluorescence interference; Potency, µM (series often up to 106 µM), inactives show top-dose fluorescence change, negative = quenching; 0.29% of 280,000 active; AID 1479; active = well fitted curve in either direction with a large enough effect; inconclusive = small, poorly fitted or top-dose-only effect
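Human TRβ ligand-binding domain (0.6 uM) and Texas Red SRC2 peptide (20 nM) in Tris buffer with 1 uM T3 and 5% DMSO were incubated with pinned compound for 5 hr at ambient temperature. Total fluorescence was computed as S + 2P (555/632 nm).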
Tau fibril ThT = blocks human tau fibril formation measured by thioflavin T; Potency, µM (titrated, usually from 57.4 µM), without a hit: at the highest dose activity, negative = inhibition, hits mostly inhibitors; 2.1% of 270,000 active; recombinant tau K18 P301L (four-repeat tau fragment), heparin-induced fibrillization, ThT fluorescence; note: nearly all actives have a fitted effect of over 55% in size
Target sequence (P10636 561-689 P618L limits assumed): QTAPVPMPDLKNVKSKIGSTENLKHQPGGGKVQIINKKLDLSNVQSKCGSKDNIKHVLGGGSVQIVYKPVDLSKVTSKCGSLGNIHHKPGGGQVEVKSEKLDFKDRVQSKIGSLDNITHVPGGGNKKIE
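Recombinant human tau K18 fragment […] carrying P301L, 15 uM unlabeled plus 0.24 uM Alexa 594-labeled, was fibrillized with 20 uM heparin in 100 mM sodium acetate pH 7 for 6 hr at 37 C; 30 uM ThT fluorescence read after 1 hr.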
Tau FP inhib = inhibitors of human tau fibril formation; Potency, µM (highest dose often 57.7 µM), inactives show top-dose activity, negative = inhibition, hits mostly inhibitors; 0.39% of 280,000 active; K18 P301L tau heparin fibrillization, Alexa594 FP, 6 h; AID 1468; P10636; note: nearly all actives have a fitted effect of over 55% in size
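Recombinant K18 P301L […], labeled with Alexa 594 at 0.24 uM over 15 uM unlabeled; heparin inducer 20 uM final; 37 C, 6 hr; FP endpoint.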
TRb-SRC2 inh = disrupts binding of human TR beta to SRC2; TRbeta-SRC2 peptide binding, fluorescence polarization; receptor liganded with 1 µM T3; Potency, µM (titrated, usually from 106 µM), for the others: top-dose activity change, negative = inhibition, most hits filed as inhibitors; P10828; AID 1469; 0.065% of 280,000 active;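 note: plate controls were bound peptide for no effect and peptide without receptor for full effect; nearly all actives have a fitted effect of over 50% in size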
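Fluorescence polarization of 20 nM Texas Red SRC2 peptide with 0.6 uM human TRb ligand-binding domain, in Tris buffer with 1uM T3 and 5% DMSO. Incubated 5 hr ambient; normalized to unbound and bound controls.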
The depositor's hits bear a star; ? = inconclusive; / = no result shown; [ ] = dose if it differs, or a comment. Unless noted, calls come from the whole dose curve; as a rule, active = well fitted curve in the direction sought with a large enough effect; inconclusive = small, poorly fitted or top-dose-only effect, or another doubt; inactive = no such curve, though single readings can be large; an effect the other way counts as inactive or inconclusive. Unless noted, % is set by controls: 0 for no effect and ±100 for the full control effect; potency is the fitted concentration of half-maximal effect.

SMILES	Tau fluor cs	JMJD2E inh	TexasRed fluor	Tau fibril ThT	Tau FP inhib	TRb-SRC2 inh
COc1ccc2c(c1)CC/C(=C\C=C\c1ccccc1)C2=O	-25%	?	-4%	2.5µM*	-8%	-15%
Nc1cc(N)cc(-c2nc3ccccc3[nH]2)c1	13µM*[quencher]	-24%	2%	13µM*	6%	6%
CCCCN(CC)S(=O)(=O)c1ccc(C(=O)Nc2nnc(-c3cccs3)o2)cc1	-21%	25µM*	-1%	?	5%	-9%
CCOC(=O)N1CCN(C(=O)c2ccc(Cl)nc2)CC1	4%	-6%	0%	4%	7%	5%
COc1ccc(N/C=C2\C(=O)CCc3c2oc2cc(Cl)c(O)c(Cl)c32)cc1	?	-21%	-5%	2.5µM*	16%	-7%
Fc1ccccc1CNc1ccc(Cl)cc1	-6%	0%	1%	2%	12%	0%
CCOc1ccccc1NC(=O)CCS(=O)(=O)c1ccc2c(c1)oc(=O)n2C	-8%	/	-1%	-5%	-8%	-2%
COc1ccc(Nc2ncc(C(=O)N3CCN(c4ccc(F)cc4)CC3)c3ccccc23)cc1	13µM*[quencher]	?	-2%	?	?	7%
Cc1c(C(=O)N/N=C/c2cccs2)nc2ccccn12	-1%	-8%	178µM*[quencher]	4%	-3%	-21%[53 µM]
O=C(CN(Cc1ccc(F)cc1)S(=O)(=O)c1ccc(S(=O)(=O)N2CCOCC2)cc1)Nc1ccccc1	0%	-1%	1%	7%	-5%	5%
Cc1cc(-n2c(SCc3ccccc3F)nc3n[nH]c(C)c3c2=N)ccc1Cl	-21%	?	-1%	5%	18µM*	-1%
CCOc1cc([N+](=O)[O-])c2nc(N)sc2c1	-21%	-10%	-4%	20µM*	3%	2%
CCC(CC)C(=O)Nc1cccc(C(=O)NCCc2ccc(S(N)(=O)=O)cc2)c1	-7%	1%	-5%	-3%	-5%	-5%
N#C/C(=C\c1ccncc1)c1nc2ccccc2[nH]1	-21%	?	-3%	?	13%	-4%
COc1ccc(Nc2nc(S(=O)(=O)c3ccc(C)cc3)c(Cl)s2)cc1	10µM*[quencher]	-7%	-2%	-17%	4%	15%
N#C/C(=C\c1ccc(OCc2ccc(Cl)cc2Cl)cc1)c1nc2ccccc2[nH]1	-27%	/	282µM*[quencher]	-6%	?	-26%[53 µM]
O=[N+]([O-])c1ccccc1/C=C/C=N/N1CCCCC1	-11%	10%	1%	?	-1%	2%
COc1cc(Br)cc(CNc2ccc(F)c([N+](=O)[O-])c2)c1O	25µM*[quencher]	1%	0%	16µM*	-1%	1%
Cc1ccc(O)c(N=Nc2ccc(S(=O)(=O)N3CCCC3)cc2)c1	?	-7%	-2%	/	10%	-2%
COC(=O)Cc1c(C)nc2nc(-c3ccco3)[nH]n2c1=O	-7%	5%	3%	3%	-1%	-16%
CC(=O)Nc1nc(-c2cc([N+](=O)[O-])cs2)cs1	-20%	0%	1%	-4%	5%	-3%
COC(=O)C1=C(O)/C(=C\c2ccc(CNS(=O)(=O)c3ccccc3)o2)N=C1C	?	0%	-1%	14µM*	?	12%
O=C(Nc1ccccc1)Nc1cc(Cl)cc(Cl)c1	?	-5%	1%	?	11µM*	-14%
CC(C)OC(=O)c1ccc(Cn2nnc3ccccc3c2=O)cc1	-4%	0%	-1%	0%	11%	-6%
COc1ccc(CC(=O)Nc2ccc3nc(Nc4ccc(OC)cc4)cc(C)c3c2)cc1	3.5µM*[quencher]	/	1%	?	2%	14%
SMILES	Tau fluor cs	JMJD2E inh	TexasRed fluor	Tau fibril ThT	Tau FP inhib	TRb-SRC2 inh
COc1ccc(NC(=O)c2c(NC(=O)C(F)(F)F)sc3c2CCCCC3)cc1	?	/	-4%	16µM*	-1%	0%
O=C(O/N=C\c1ccc(N2CCCCC2)c([N+](=O)[O-])c1)c1cccc(Cl)c1	-24%	-8%	-1%	?	6%	-11%
CC(=O)N1CCc2cc(Br)cc(S(=O)(=O)N3CCN(c4cc(C)ccc4C)CC3)c21	-20%	/	-2%	-6%	?	-3%
CC(C(=O)NC1CCCC1)N(C(=O)c1ccc(-c2ccccc2)[nH]1)c1ccccc1F (configuration not stated)	-7%	?	-5%	-17%	1%	-1%
COc1ccc(Cl)cc1NC(=O)c1c(NCc2cccnc2)sc2c1CCCC2	?	/	-8%	18µM*	-11%	-12%
COc1ccccc1NCC(O)Cn1c2ccccc2c2ccccc21 (configuration not stated)	10µM*[quencher]	0%	-6%	?	?	5%
O=C(Cn1c(-c2cccs2)cc2cc(F)ccc21)NCCCN1CCN(c2ccccc2F)CC1	?	/	?	-9%	-13%	0%
COC(=O)CN1C(=O)C2(C(C#N)=C(N)Oc3n[nH]c(-c4cccs4)c32)c2ccccc21 (configuration not stated)	-6%	5%	-3%	-8%	-9%	-15%
O=C(Nc1ccc(OC(F)F)c(Cl)c1)C(c1ccccc1)c1ccccc1	?	0%	-4%	6%	28µM*	-5%
Oc1nc(Nc2ccccc2)sc1/C=C1\C=Nc2ccccc21	8.9µM*[quencher]	?	-13%	3.5µM*	-14%	4%
O=C(NCc1cccc(F)c1)C1CCN(c2nc3ccccc3nc2C(F)(F)F)CC1	-12%	/	-1%	9%	-17%	6%
Cc1ccc2oc(-c3ccccc3)c(O)c(=O)c2c1	-12%	14µM*	-2%	?	-4%	-7%
COc1ccc(C(=O)/C=C/c2ccc(N3CCCCC3)c([N+](=O)[O-])c2)c(OC)c1	?	-4%	-38%	4µM*	4%	-6%
Cc1ccc(C2=N/C(=C\N3CCCCC3)C(=O)O2)cc1	-29%	-22%	-4%	-15%	6%	5%
COC(=O)C(CCSC)NC(=O)c1cc2c(n(-c3ccc(C)cc3)c1=O)CCCC2=O (configuration not stated)	12%	13%	3%[53 µM]	1%	-2%[2.34 µM]	11%[53 µM]
COCCNC(=S)N/N=C1\CC(C)CC(C)(C)C1 (configuration not stated)	2%	?	-3%	0%	-7%	-5%
CCCCOc1ccc(-c2nn(-c3ccccc3)cc2C2NC(=O)NC(C)=C2C(=O)OC)cc1 (configuration not stated)	-21%	/	1%	?	-1%	1%
COC(=O)N/N=C/c1cc(C)n(-c2ccc(F)cc2)c1C	-8%	?	0%	-18%	5%	5%
